For nine compounds, Potency results are on record in PubChem BioAssay (Tox21).

Assay [1] in a line: A CellTox Green Cytotoxicity Assay to monitor cytotoxicity in HepG2 cells - 0 hour (AID 1224882). Further: nearly all actives have a fitted effect of over 35% in size. Further: potency means the concentration at half of the fitted maximal effect. An outline of the steps: (§1)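 Continuous culture of HepG2 cells with a membrane-impermeant DNA dye; rising fluorescence marks dead cells. Compound exposure lasted up to 40 h at 37 C, with reads every 8 h from 0 h.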
A short description of assay [2]: A CellTox Green Cytotoxicity Assay to monitor cytotoxicity in HEK293 cells - 8 hour (AID 1224884). Further: nearly all actives have a fitted effect of over 35% in size. Further: potency means the concentration at half of the fitted maximal effect. An outline of the steps:
(§2)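 Each value comes from one timepoint of a single continuous run in which HEK293 cells with CellTox Green were exposed to compound for up to 40 h at 37 C, dye fluorescence rising with cell death.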

The nature of assay [3]: qHTS RealTime-Glo MT Cell Viability Assay in HepG2 cells - 16 hour (AID 1224885). Further: nearly all actives have a fitted effect of over 50% in size. Further: potency means the concentration at half of the fitted maximal effect. An outline of the steps:
(§3)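 Compound treatment began 5 h after plating HepG2 cells (600/well) with NanoLuc luciferase and prosubstrate. Plates stayed at 37 C for 40 h; luminescence was captured at six time points, 0 h through 40 h.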
Background: In qHTS, concentration-response curves come from the screen itself.

The nature of assay [4]: qHTS RealTime-Glo MT Cell Viability Assay in HEK293 cells - 24 hour (AID 1224886). Further: nearly all actives have a fitted effect of over 50% in size. Further: potency means the concentration at half of the fitted maximal effect. An outline of the steps: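 Quantitative high-throughput screen of the Tox21 10K library in HEK293: cells and RealTime-Glo reagents plated together, compound added at 5 h, luminescence monitored through 40 h at 37 C.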
Assay [5] is described as follows: A CellTox Green Cytotoxicity Assay to monitor cytotoxicity in HEK293 cells - 16 hour (AID 1224888). Further: nearly all actives have a fitted effect of over 35% in size. An outline of the steps:
as §2

Assay [6] can be described thus: qHTS RealTime-Glo MT Cell Viability Assay in HepG2 cells - 0 hour (AID 1224889). Further: nearly all actives have a fitted effect of over 50% in size. Further: potency means the concentration at half of the fitted maximal effect. An outline of the steps: as §3
Assay [7] in a line: qHTS assay to identify small molecule antagonists of the estrogen receptor alpha (ER-alpha) signaling pathway using the BG1 cell line in the presence of 0.1 nM 17-beta-estradiol - cell viability counter screen (AID 1259241). Further: nearly all actives have a fitted effect of over 40% in size. An outline of the steps: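 VM7Luc4E2 cells (endogenous ER-alpha, 4×ERE-luciferase), hormone-starved 5 days in charcoal-stripped FBS, were treated with compounds plus 0.1 nM 17beta-estradiol for 22 hr at 37C; viability read in same wells as CellTiter-Fluor live-cell protease fluorescence.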

Assay [8] in a line: qHTS assay to identify small molecule antagonists of the androgen receptor (AR) signaling pathway using the MDA cell line in the presence of 0.5 nM R1881 - cell viability counter screen (AID 1259242). Further: nearly all actives have a fitted effect of over 45% in size. An outline of the steps:
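Fluorescence from CellTiter-Fluor, which reports protease activity of live cells, was read 30 min after reagent addition to MDA-kb2 cells that had been incubated 16 hr with compound and 0.5 nM R1881.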

The target of assay [9] is Estrogen receptor (Homo sapiens) (UniProt P03372). Kind of assay: qHTS assay to identify small molecule antagonists of the estrogen receptor alpha (ER-alpha) signaling pathway using the BG1 cell line in the presence of 0.1 nM 17-beta-estradiol (AID 1259244). Further: nearly all actives have a fitted effect of over 50% in size. An outline of the steps: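 Quantitative high-throughput screen in VM7Luc4E2 cells: compound plus 0.1 nM E2 (final), 22 h, 37C, 5% CO2; ONE-Glo added, 30 min room temperature, luminescence measured.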
Estrogen receptor (Homo sapiens), sequence (P03372 whole entry, looked up): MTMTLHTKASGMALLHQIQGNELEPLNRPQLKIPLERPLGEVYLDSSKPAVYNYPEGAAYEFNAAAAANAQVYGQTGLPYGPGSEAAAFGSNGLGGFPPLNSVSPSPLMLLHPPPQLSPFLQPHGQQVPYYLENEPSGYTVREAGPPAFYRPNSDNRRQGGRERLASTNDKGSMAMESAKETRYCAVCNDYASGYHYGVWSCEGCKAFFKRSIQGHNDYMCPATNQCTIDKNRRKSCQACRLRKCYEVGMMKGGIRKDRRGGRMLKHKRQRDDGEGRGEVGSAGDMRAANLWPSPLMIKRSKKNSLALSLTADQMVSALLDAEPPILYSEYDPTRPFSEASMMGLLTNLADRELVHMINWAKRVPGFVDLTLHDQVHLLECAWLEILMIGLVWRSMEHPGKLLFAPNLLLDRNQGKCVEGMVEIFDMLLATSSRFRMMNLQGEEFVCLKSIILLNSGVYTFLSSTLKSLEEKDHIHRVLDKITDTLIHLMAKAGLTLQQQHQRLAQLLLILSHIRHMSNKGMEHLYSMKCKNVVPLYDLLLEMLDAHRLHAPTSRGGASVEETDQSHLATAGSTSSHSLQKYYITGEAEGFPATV

Assay [10] in a line: qHTS assay to identify small molecule HDAC inhibitors (AID 1259364). Further: nearly all actives have a fitted effect of over 45% in size. Further: potency means the concentration at half of the fitted maximal effect. An outline of the steps:
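Endogenous HDAC class I/II activity was measured in wild-type HCT-116 cells by HDAC-Glo luminescence after 2 h compound treatment.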

The nature of assay [11]: qHTS assay to identify small molecule HDAC inhibitors - cell viability counter screen (AID 1259365). Further: nearly all actives have a fitted effect of over 50% in size. Further: potency means the concentration at half of the fitted maximal effect. An outline of the steps:
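Wild-type HCT-116 cells were seeded at 1,500 per well, incubated overnight at 37 C, then exposed to compounds in DMSO for 2hr. Viability was read by CellTiter-Glo luminescence after 30min at room temperature.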

Assay [12] is described as follows: qHTS assay to identify small molecule antagonists of the sonic hedgehog signaling (Shh) pathway - cell viability counter screen (AID 1259367). Further: nearly all actives have a fitted effect of over 55% in size. Further: potency means the concentration at half of the fitted maximal effect. An outline of the steps:
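Seed 3T3 Gli1-Luc cells at 2,000 per well; incubate 4 hr; add compound in DMSO, then conditioned medium; incubate at 37C with 5% CO2; add CellTiter-Fluor after 23 hr; read fluorescence 1 hr later.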

A short description of assay [13]: qHTS assay to identify small molecule agonists of the sonic hedgehog signaling (Shh) pathway (AID 1259368; calls by dose curve; further: series mostly up to about 92 µM; nearly all actives have a fitted effect of over 15% in size). An outline of the steps: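 Luminescent signal was taken as a measure of Gli1-controlled luciferase expression in stably transfected NIH/3T3-derived cells that had been treated for 24 hr with compounds delivered in DMSO.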
Assay [14] is described as follows: A CellTox Green Cytotoxicity Assay to monitor cytotoxicity in HepG2 cells - 32 hour (AID 1224883). Further: nearly all actives have a fitted effect of over 50% in size. Further: potency means the concentration at half of the fitted maximal effect. An outline of the steps:
as §1

Assay [15] in a line: qHTS RealTime-Glo MT Cell Viability Assay in HEK293 cells - 8 hour (AID 1224887). Further: nearly all actives have a fitted effect of over 50% in size. Further: potency means the concentration at half of the fitted maximal effect. An outline of the steps:
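qHTS format; HEK293 cells with NanoLuc/prosubstrate reagent, 37 C/5% CO2 for 5 h pre-dosing; compounds 23 nL in DMSO; luminescence at each time point reflects viable cells.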

Assay [16] in a line: A CellTox Green Cytotoxicity Assay to monitor cytotoxicity in HepG2 cells - 8 hour (AID 1224890). Further: nearly all actives have a fitted effect of over 45% in size. Further: potency means the concentration at half of the fitted maximal effect. An outline of the steps:
as §1

Assay [17] in a line: qHTS assay to identify small molecule agonists of the sonic hedgehog signaling (Shh) pathway - cell viability counter screen (AID 1259366). Further: nearly all actives have a fitted effect of over 50% in size. Further: potency means the concentration at half of the fitted maximal effect. An outline of the steps:
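NIH/3T3-derived 3T3 Gli1-Luc cells (stable Gli1-responsive firefly luciferase reporter) were seeded, rested 4 hr at 37 C/5% CO2, then exposed to compounds in DMSO for 24 hr; viability was read by CellTiter-Fluor fluorescence in the same wells.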

For assay [18], the target named is Androgen receptor (Homo sapiens) (UniProt P10275). Kind of assay: qHTS assay to identify small molecule antagonists of the androgen receptor (AR) signaling pathway using the MDA cell line in the presence of 0.5 nM R1881 (AID 1259243). Further: nearly all actives have a fitted effect of over 50% in size. An outline of the steps:
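Inhibition of R1881 (0.5 nM final) induced reporter signal was measured in human MDA-kb2 cells; note the MMTV promoter also responds to GR. Exposure lasted 16 hr at 37C.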

Assay [19] in a line: A CellTox Green Cytotoxicity Assay to monitor cytotoxicity in HEK293 cells - 32 hour (AID 1224881). Further: nearly all actives have a fitted effect of over 40% in size. Further: potency means the concentration at half of the fitted maximal effect. An outline of the steps: as §2
Assay [20] in a line: qHTS assay to identify small molecule phospholipidosis (PLD) inducers (AID 1259344; active means well fitted curve in the direction sought with a large enough effect; an effect the other way counts as inactive or inconclusive). An outline of the steps:
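Quantitative HTS in HepG2: compound plus LipidTOX Red dye for 24 h, paraformaldehyde fixation with Hoechst 33342, widefield high-content imaging; amiodarone as positive and DMSO as negative control.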

The structures appear in SMILES notation. Values without a mark were called inactive. Results filed as inconclusive are left out. Activity calls are given as the source filed them. Unless noted, the call rests on the fitted dose curve; in most records, active means well fitted curve in the direction sought with a large enough effect in the repeat runs; inconclusive means weak or mixed curves; inactive means no such curve, though single readings can be large; an effect the other way counts as inactive or inconclusive.

Androgen receptor (Homo sapiens), sequence (P10275 whole entry, looked up): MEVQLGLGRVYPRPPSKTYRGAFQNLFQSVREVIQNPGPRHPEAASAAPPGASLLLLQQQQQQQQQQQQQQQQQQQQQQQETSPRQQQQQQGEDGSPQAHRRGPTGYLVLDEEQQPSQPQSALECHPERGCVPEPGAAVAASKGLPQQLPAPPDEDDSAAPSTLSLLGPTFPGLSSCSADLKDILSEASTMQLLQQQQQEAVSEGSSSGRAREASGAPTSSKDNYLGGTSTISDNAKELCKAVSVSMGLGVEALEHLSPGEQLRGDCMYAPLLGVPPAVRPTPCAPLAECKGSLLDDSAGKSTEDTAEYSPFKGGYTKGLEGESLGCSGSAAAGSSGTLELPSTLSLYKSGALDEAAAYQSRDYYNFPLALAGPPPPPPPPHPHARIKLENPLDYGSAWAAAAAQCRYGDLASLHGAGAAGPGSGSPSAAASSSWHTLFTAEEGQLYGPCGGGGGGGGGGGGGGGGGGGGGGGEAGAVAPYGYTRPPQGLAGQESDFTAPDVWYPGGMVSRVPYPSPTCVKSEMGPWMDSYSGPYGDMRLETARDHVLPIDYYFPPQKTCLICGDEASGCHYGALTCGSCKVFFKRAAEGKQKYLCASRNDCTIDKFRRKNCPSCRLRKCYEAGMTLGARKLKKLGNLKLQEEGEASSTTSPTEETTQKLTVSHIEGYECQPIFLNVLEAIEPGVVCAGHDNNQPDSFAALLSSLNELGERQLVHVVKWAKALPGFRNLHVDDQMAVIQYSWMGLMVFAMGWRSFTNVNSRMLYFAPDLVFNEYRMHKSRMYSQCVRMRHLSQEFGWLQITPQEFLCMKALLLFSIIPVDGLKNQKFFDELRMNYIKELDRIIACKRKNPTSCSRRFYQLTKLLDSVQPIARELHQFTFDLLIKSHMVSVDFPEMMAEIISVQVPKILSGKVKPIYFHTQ

On to `CC(C)(C)CC(=O)OCC(=O)[C@@]1(O)CC[C@H]2[C@@H]3CCC4=CC(=O)C=C[C@]4(C)[C@H]3[C@@H](O)C[C@@]21C`, for which the Potency result in [1], in assay [2], in assay [3], in [5], in assay [7] and in assay [8] was “inactive” throughout. Moreover, the Potency result in [9], in [10], in [11], in [12] and in assay [13] was “inactive” throughout. For the same compound, the Potency is 21.3 µM (active) in assay [4] and 1.34 µM (active) in assay [6].

Consider `CC(=O)NC1(c2cccc(F)c2)CCN(CC[C@@]2(c3ccc(Cl)c(Cl)c3)CN(c3ccccc3)C(=O)CO2)CC1`, for which the Potency entry in [1], in assay [2], in assay [6], in [16], in assay [8] and in assay [10] was “inactive” in each case. The Potency entry in assay [11] and in assay [13] was “inactive” in each case. The Potency is 43.8 µM (active) in [14]; 43.8 µM (active) in [3]; 17.4 µM (active) in [4]; 31 µM (active) in assay [15]; 24.4 µM (active) in [17].

On to `O=c1cc(-c2ccccc2)oc2ccc3ccccc3c12`, for which the Potency result in assay [1], in assay [3], in [4], in assay [15], in assay [6] and in [8] was “inactive” throughout. In addition, the Potency result in assay [18], in assay [9], in assay [17] and in assay [12] was “inactive” each time. Moreover, the figures for the Potency in assay [14], in [10] and in assay [11] were 21.9 µM (active), 0.137 µM (active) and 17.2 µM (active), respectively.

For the compound `CC[C@]1(O)C[C@H]2CN(CCc3c([nH]c4ccccc34)[C@@](C(=O)OC)(c3cc4c(cc3OC)N(C=O)[C@H]3[C@@](O)(C(=O)OC)[C@H](OC(C)=O)[C@]5(CC)C=CCN6CC[C@]43[C@@H]65)C2)C1`, the Potency entry in assay [19], in assay [1], in assay [3], in [15], in assay [5] and in assay [6] was “inactive” in each case. In addition, the Potency entry in assay [16], in assay [7], in [10], in [11] and in assay [13] was “inactive” in each case.

As for `O=C1c2ccccc2C(=O)N1CCc1noc(-c2ccc(CN3CCCCCC3)s2)n1`, the Potency was 35.7 µM (active) in assay [1]; 35.7 µM (active) in [14]; 35.7 µM (active) in [2]; 35.7 µM (active) in [4]; 35.7 µM (active) in assay [15]; 31.8 µM (active) in [16]. In addition, the Potency entry in [6], in assay [7], in [10], in assay [11], in [17] and in assay [12] was “inactive” in each case. Further, the Potency entry in [13] was “inactive”.

For the compound `Cc1cc(O)ccc1O`, the Potency entry in [1], in [14], in [2], in assay [3], in [6] and in assay [16] was “inactive” in each case. For the same compound, the Potency result in assay [8], in [10], in assay [11] and in [13] was “inactive” each time. The Potency in assay [17] was 13.8 µM (active).

`COc1ncnc(NS(=O)(=O)c2ccc(N)cc2)c1OC`: the Potency result in assay [19], in [2], in assay [3], in assay [4], in assay [5] and in assay [6] was “inactive” each time. Further, the Potency entry in assay [7], in assay [8], in [9], in assay [20], in assay [10] and in [11] was “inactive” in each case. Also, the Potency result in [17], in [12] and in [13] was “inactive” each time.

Regarding `CCOC(=O)c1ccc(O)c(O)c1`, the Potency entry in assay [19], in assay [14], in assay [2], in assay [3], in assay [4] and in [15] was “inactive” each time. For the same compound, the Potency entry in assay [5], in assay [6], in assay [7], in assay [8], in [9] and in assay [10] was “inactive” throughout. In addition, the Potency result in [11], in assay [17], in assay [12] and in assay [13] was “inactive” in each case.

Turning to `COC(=O)c1nc(Cl)c(Cl)nc1N`, the Potency in [19] is 19 µM (active); in assay [15] it was 6.74 µM (active); in assay [17], 10.6 µM (active); in assay [12] it was 5.31 µM (active). Further, the Potency entry in [2], in [6], in assay [7], in assay [11] and in assay [13] was “inactive” in each case.
